Source: PubChem BioAssay
Most compounds without a hit are left out; they make up all but 6.6% or so of the library.
MCF10A rereplic: A quantitative high throughput screen for small molecules that induce DNA re-replication in MCF 10a normal breast cells. AID 624296, 2012. actives 2.9% (n = 350,000). Potency, µM (series often up to 46.1 µM), usual class: activators. MCF 10A DNA re-replication, Hoechst nuclear intensity, 48 h; note: nearly all actives have a fitted effect of over 50% in size
RGS4 inh: Inhibitors of Regulator of G Protein Signaling (RGS) 4: qHTS | Regulator of G-protein signaling 4 (Homo sapiens), P49798 | Transcreener GDP fluorescence polarization, RGS4-accelerated GTP hydrolysis | Potency, µM (titrated, usually from 114 µM), actives largely listed as inhibitors | actives 0.039% (n = 390,000) | AID 504845, 2011; note: nearly all actives have a fitted effect of over 75% in size
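MLSMR compounds (23 nl, pin-transferred) preincubated 10 min at room temperature with a 500nM (2x) first reagent, then RGS4 at 900nM (2x) plus Transcreener GDP mix added; fluorescence polarization (620/688 nm) read before and after 90 min at 30 °C.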
SW480 rerep: A quantitative high throughput screen for small molecules that induce DNA re-replication in SW480 colon adenocarcinoma cells | actives 1.8% (n = 340,000) | AID 624297, 2012 | Potency, µM (series often up to 46.1 µM), actives largely listed as activators | SW480 DNA re-replication, Hoechst DNA content imaging, 48 h; note: nearly all actives have a fitted effect of over 55% in size
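SW480 cells exposed to compounds for 48 hr at 37 C, 5% CO2, then Hoechst-stained 40 min. Nuclear DNA content imaged by fluorescence scanning (405 nm excitation, 500-530 nm emission); re-replication scored as increased high-intensity nuclei.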
TSG101-PTAP inh: qHTS Assay for Iinhibitors of HIV-1 Budding by Blocking the Interaction of PTAP/TSG101. 340,000 tested, under 10 active. Fluorescence polarization, FITC-PTAP peptide / Tsg101 binding. Potency, µM (top dose mostly 115 µM), actives largely listed as inhibitors. Tumor susceptibility gene 101 protein (Homo sapiens), Q99816. AID 493005, 2010; active = well fitted inhibition curve with a large enough effect in the main read-out, with a control signal flat, not every such curve was filed as active; inconclusive = small, poorly fitted or top-dose-only effect, or effect the other way, or a change in a side signal; inactive = no such curve, though single readings can be large or run the other way
Target sequence (Q99816 whole entry, looked up): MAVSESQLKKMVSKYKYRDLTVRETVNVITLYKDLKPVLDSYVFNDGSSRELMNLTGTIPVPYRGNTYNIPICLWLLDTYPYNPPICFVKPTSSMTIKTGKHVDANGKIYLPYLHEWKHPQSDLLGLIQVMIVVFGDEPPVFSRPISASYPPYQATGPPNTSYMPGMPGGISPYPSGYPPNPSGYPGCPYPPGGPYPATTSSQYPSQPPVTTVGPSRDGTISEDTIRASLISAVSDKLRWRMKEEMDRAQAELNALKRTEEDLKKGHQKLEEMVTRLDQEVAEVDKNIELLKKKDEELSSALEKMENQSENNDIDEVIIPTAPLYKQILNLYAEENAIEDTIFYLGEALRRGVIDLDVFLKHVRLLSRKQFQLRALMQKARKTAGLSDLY
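FP read-out: FITC-PTAP peptide, 50 nM final, binding Tsg101 binding domain, 10 uM final; 20 min, r.t.; 10 mM HEPES pH 7.5, 0.15 M NaCl, 0.01% Tween 20, 3 mM EDTA, 0.1 mM TCEP.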
KB-3-1 cytotox: qHTS assay for MDR1-selective chemotherapeutics: Primary screen using the parental adenocarcinoma cell KB-3-1; Potency, µM (doses to about 46.1 µM), actives largely listed as cytotoxic; KB-3-1 viability, CellTiter-Glo ATP luminescence, 72 h; actives 1.4% (n = 400,000); note: nearly all actives have a fitted effect of over 60% in size
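KB-3-1 parental drug-naive adenocarcinoma cells in DMEM/10% FBS, incubated 72 h at 37 C with pin-transferred compounds across a concentration series. Viability by CellTiter-Glo luminescence; concentration-response curves fitted after normalization.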
KB-V1 cytotox: qHTS assay for MDR1-selective chemotherapeutics: Primary screen using the drug-selected MDR subline cells KB-V1; KB-V1 MDR cells viability, CellTiter-Glo, 72 h; actives 3.4% (n = 400,000); Potency, µM (top dose mostly 46.1 µM), hits mostly cytotoxic; note: nearly all actives have a fitted effect of over 60% in size
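Following 72 h at 37 degrees C with compound, KB-V1 cell viability was read by CellTiter-Glo luminescence, medium being phenol-red-free DMEM plus 10% FBS; concentration-response parameters came from normalized, curve-fitted qHTS data.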
Hits are given with their value; 0 = inactive; ? = inconclusive; - = not tested or not shown. Unless noted, calls come from the whole dose curve; as a rule, active = well fitted curve in the direction sought with a large enough effect; inconclusive = small, poorly fitted or top-dose-only effect, or another doubt; inactive = no such curve, though single readings can be large; an effect the other way counts as inactive or inconclusive.

SMILES	MCF10A rereplic	RGS4 inh	SW480 rerep	TSG101-PTAP inh	KB-3-1 cytotox	KB-V1 cytotox
COCCCNc1nc2c(-c3cccc(C)c3)nnn2c2ccccc12	13µM	0	0	0	0	0
Cc1csc(SCC(=O)Nc2cc([N+](=O)[O-])ccc2F)n1	?	0	?	0	?	0
Cc1ccc(N=C2NC(=O)CS2)cc1C	0	0	0	0	?	9.2µM
Cc1ccc(C)c(-c2nnc(NC(=O)c3ccc4c(c3)OCCO4)o2)c1	-	0	-	-	-	-
COc1cccc(CN2C(=O)C3(SCC(=O)N3c3ccc(F)cc3)c3ccccc32)c1 (configuration not stated)	-	0	-	-	0	?
O=S(=O)(c1ccccc1Br)N1CCN(c2nc(-c3cccs3)nc3ccccc23)CC1	-	0	-	-	0	0
COC(=O)c1[nH]c2ccccc2c1NC(=O)CNC1CCCCC1	?	0	0	0	0	18µM
COc1cccc(C=NNC(=O)C(C)SC(C)C(=O)NN=Cc2cccc(OC)c2)c1 (configuration not stated)	0	0	0	0	0	0
N#Cc1c(-n2ncnc2-c2ccccc2Cl)sc2c1CCCCC2	-	0	-	-	0	0
C(=C\c1ccnc2ccccc12)/c1ccc2c(c1)OCO2	-	-	-	-	0	0
CCCCn1c(/N=C/c2ccccc2NS(=O)(=O)c2ccc(C)cc2)nc2ccccc21	?	0	0	0	0	?
COc1cccc(NC(=O)CSc2nnc(Cc3cccs3)n2-c2ccc(C)cc2)c1	0	0	0	0	0	8.2µM
COc1cccc(Cn2cnc(-c3ccccc3OC)c2-c2cccs2)c1	-	-	-	-	?	0
COc1cccc(C2=NS(=O)(=O)N(C)C(C(=O)Nc3cccc(O)c3)=C2)c1	-	0	-	-	0	0
O=C1CN(C(=O)c2ccc(S(=O)(=O)N3CCCCC3)cc2)C(c2ccc(F)cc2)c2cc(Br)ccc2N1 (configuration not stated)	-	0	-	-	0	0
CCCOc1ncnc2c1[nH]c1ccccc12	?	0	0	0	?	?
Cn1nnc2c(NCCc3ccccc3)ncnc21	-	0	-	-	-	-
O=C(CN1CCC(C(O)(c2ccccc2)c2ccccc2)CC1)Nc1cc(Cl)ccc1Cl	0	0	?	0	0	18.4µM
c1ccc(-c2nc(-c3ccco3)n3ccccc23)cc1	20.6µM	0	?	0	0	0
COc1ccc(C(=O)C[C@@H]2OC[C@H](C(C)C)N2S(=O)(=O)c2ccc(C)cc2)cc1OC	-	-	-	-	0	21µM
O=C(NCC1CCCO1)c1cc(-c2ccccc2)on1 (configuration not stated)	0	0	0	0	0	21µM
COc1cc([N+](=O)[O-])cc(/C=N/NC(=O)C(C)Nc2ccccc2C)c1O (configuration not stated)	1.64µM	0	?	0	?	11.6µM
O=C(NCc1cccnc1)NC1(C(F)(F)F)Oc2ccc(Cl)cc2O1 (configuration not stated)	0	0	0	0	?	3.3µM
Cc1cc(C)cc(NC(=O)C(=O)NCC(c2cccnc2)N2CCc3ccccc3C2)c1 (configuration not stated)	-	0	-	-	0	?
CC(C)c1ccc(OCC(=O)N(Cc2cccs2)C2CCS(=O)(=O)C2)cc1 (configuration not stated)	-	0	-	-	0	0
CC1CCc2c(sc3nnn(CC(=O)Nc4cccc(C(F)(F)F)c4)c(=O)c23)C1 (configuration not stated)	-	0	-	-	0	0
CCOC(=O)C1=C(C)N2C(=C(C#N)[C@@H]1c1ccc(C(=O)OC)cc1)SC[C@@]2(O)C(C)(C)C	20.6µM	?	?	0	0	?
O=[N+]([O-])c1ccc(N/N=C/c2ccccc2)c(F)c1	5.8µM	0	?	0	0	?
